Assay results from the supplement of paper PMC4466140.

target: CaNbp2; experiment: SPOT peptide array binding signal intensity (averaged, normalized) (arbitrary units (background-subtracted, floor 0; scale differs between SH3 domains)); higher = stronger binding of the SH3 domain to the peptide
How it was run: (§1)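 GST-SH3 fusions from four yeast species, purified on glutathione Sepharose, were incubated at 10 μg/ml overnight at 4°C on membranes of synthetic 15-mer peptides in which cysteines were replaced with serines. Binding signal is the normalized, background-subtracted spot intensity averaged over replicates, in domain-specific arbitrary units.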

Row | Binder | SPOT peptide array binding signal intensity
1 | DGNEEKPLLPTRPNK | 4.5

target: CaRvs167; experiment: as above
How it was run: as §1

Row | Binder | SPOT peptide array binding signal intensity
2 | DGNEEKPLLPTRPNK | 382

target: CaRvs167-3; experiment: as above
How it was run: as §1

Row | Binder | SPOT peptide array binding signal intensity
3 | DGNEEKPLLPTRPNK | 22

target: CaSho1; experiment: as above
How it was run: as §1

Row | Binder | SPOT peptide array binding signal intensity
4 | DGNEEKPLLPTRPNK | 1.5

target: CaSla1-D1-D2; experiment: as above
How it was run: as §1

Row | Binder | SPOT peptide array binding signal intensity
5 | DGNEEKPLLPTRPNK | ≤ 0

target: CaSla1-D3; experiment: as above
How it was run: as §1

Row | Binder | SPOT peptide array binding signal intensity
6 | DGNEEKPLLPTRPNK | ≤ 0

target: ScAbp1; experiment: as above
How it was run: as §1

Row | Binder | SPOT peptide array binding signal intensity
7 | DGNEEKPLLPTRPNK | ≤ 0

target: ScBbc1; experiment: as above
How it was run: as §1

Row | Binder | SPOT peptide array binding signal intensity
8 | DGNEEKPLLPTRPNK | 306

target: ScBem1-D1; experiment: as above
How it was run: as §1

Row | Binder | SPOT peptide array binding signal intensity
9 | DGNEEKPLLPTRPNK | 6.5

target: ScBzz1-D1; experiment: as above
How it was run: as §1

Row | Binder | SPOT peptide array binding signal intensity
10 | DGNEEKPLLPTRPNK | 34.2

target: ScBzz1-D2; experiment: as above
How it was run: as §1

Row | Binder | SPOT peptide array binding signal intensity
11 | DGNEEKPLLPTRPNK | ≤ 0

target: ScCyk3; experiment: as above
How it was run: as §1

Row | Binder | SPOT peptide array binding signal intensity
12 | DGNEEKPLLPTRPNK | ≤ 0

target: ScFus1; experiment: as above
How it was run: as §1

Row | Binder | SPOT peptide array binding signal intensity
13 | DGNEEKPLLPTRPNK | ≤ 0

target: ScHof1; experiment: as above
How it was run: as §1

Row | Binder | SPOT peptide array binding signal intensity
14 | DGNEEKPLLPTRPNK | 41.6

target: ScHse1; experiment: as above
How it was run: as §1

Row | Binder | SPOT peptide array binding signal intensity
15 | DGNEEKPLLPTRPNK | 15

target: ScLsb1; experiment: as above
How it was run: as §1

Row | Binder | SPOT peptide array binding signal intensity
16 | DGNEEKPLLPTRPNK | 209

target: ScLsb2; experiment: as above
How it was run: as §1

Row | Binder | SPOT peptide array binding signal intensity
17 | DGNEEKPLLPTRPNK | 10

target: ScLsb3; experiment: as above
How it was run: as §1

Row | Binder | SPOT peptide array binding signal intensity
18 | DGNEEKPLLPTRPNK | 7260

target: ScLsb4; experiment: as above
How it was run: as §1

Row | Binder | SPOT peptide array binding signal intensity
19 | DGNEEKPLLPTRPNK | 4200

target: ScMyo3; experiment: as above
How it was run: as §1

Row | Binder | SPOT peptide array binding signal intensity
20 | DGNEEKPLLPTRPNK | 0.5

target: ScMyo5; experiment: as above
How it was run: as §1

Row | Binder | SPOT peptide array binding signal intensity
21 | DGNEEKPLLPTRPNK | 8.12

target: ScNbp2; experiment: as above
How it was run: as §1

Row | Binder | SPOT peptide array binding signal intensity
22 | DGNEEKPLLPTRPNK | ≤ 0

target: ScPex13; experiment: as above
How it was run: as §1

Row | Binder | SPOT peptide array binding signal intensity
23 | DGNEEKPLLPTRPNK | 855

target: ScRvs167; experiment: as above
How it was run: as §1

Row | Binder | SPOT peptide array binding signal intensity
24 | DGNEEKPLLPTRPNK | 871

target: ScSho1; experiment: as above
How it was run: as §1

Row | Binder | SPOT peptide array binding signal intensity
25 | DGNEEKPLLPTRPNK | ≤ 0

target: ScSla1-D1-D2; experiment: as above
How it was run: as §1

Row | Binder | SPOT peptide array binding signal intensity
26 | DGNEEKPLLPTRPNK | ≤ 0

target: ScSla1-D3; experiment: as above
How it was run: as §1

Row | Binder | SPOT peptide array binding signal intensity
27 | DGNEEKPLLPTRPNK | ≤ 0

target: SpAbp1-D1; experiment: as above
How it was run: as §1

Row | Binder | SPOT peptide array binding signal intensity
28 | DGNEEKPLLPTRPNK | ≤ 0

target: SpBbc1; experiment: as above
How it was run: as §1

Row | Binder | SPOT peptide array binding signal intensity
29 | DGNEEKPLLPTRPNK | 0.5

target: SpBzz1-D1; experiment: as above
How it was run: as §1

Row | Binder | SPOT peptide array binding signal intensity
30 | DGNEEKPLLPTRPNK | ≤ 0

target: SpBzz1-D2; experiment: as above
How it was run: as §1

Row | Binder | SPOT peptide array binding signal intensity
31 | DGNEEKPLLPTRPNK | ≤ 0

target: SpCyk3; experiment: as above
How it was run: as §1

Row | Binder | SPOT peptide array binding signal intensity
32 | DGNEEKPLLPTRPNK | ≤ 0

target: SpHof1; experiment: as above
How it was run: as §1

Row | Binder | SPOT peptide array binding signal intensity
33 | DGNEEKPLLPTRPNK | 0.25

target: SpHof1-2; experiment: as above
How it was run: as §1

Row | Binder | SPOT peptide array binding signal intensity
34 | DGNEEKPLLPTRPNK | 0.875

target: SpHof1-3; experiment: as above
How it was run: as §1

Row | Binder | SPOT peptide array binding signal intensity
35 | DGNEEKPLLPTRPNK | 1.88

target: SpHse1; experiment: as above
How it was run: as §1

Row | Binder | SPOT peptide array binding signal intensity
36 | DGNEEKPLLPTRPNK | ≤ 0

target: SpLsb1; experiment: as above
How it was run: as §1

Row | Binder | SPOT peptide array binding signal intensity
37 | DGNEEKPLLPTRPNK | 1100

target: SpLsb4; experiment: as above
How it was run: as §1

Row | Binder | SPOT peptide array binding signal intensity
38 | DGNEEKPLLPTRPNK | 3290

target: SpMyo1; experiment: as above
How it was run: as §1

Row | Binder | SPOT peptide array binding signal intensity
39 | DGNEEKPLLPTRPNK | ≤ 0

target: SpNbp2; experiment: as above
How it was run: as §1

Row | Binder | SPOT peptide array binding signal intensity
40 | DGNEEKPLLPTRPNK | ≤ 0

target: SpPex13; experiment: as above
How it was run: as §1

Row | Binder | SPOT peptide array binding signal intensity
41 | DGNEEKPLLPTRPNK | ≤ 0

target: SpRvs167; experiment: as above
How it was run: as §1

Row | Binder | SPOT peptide array binding signal intensity
42 | DGNEEKPLLPTRPNK | 467

target: SpSla1-D1-D2; experiment: as above
How it was run: as §1

Row | Binder | SPOT peptide array binding signal intensity
43 | DGNEEKPLLPTRPNK | ≤ 0

target: SpSla1-D3; experiment: as above
How it was run: as §1

Row | Binder | SPOT peptide array binding signal intensity
44 | DGNEEKPLLPTRPNK | ≤ 0
